Bioassay records (PubChem)
CYP2C9 inhib = blockers of cytochrome P450 2C9 activity – biochemical, luminescence, ADME assay, primary screen. 96,000 tested, 20% active. inhibition, % at 5 µM. CYP2C9 Supersomes, luciferin-H conversion. P11712;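 active = blocking of liver enzyme CYP2C9 beyond about 50% at 5 µM, limit read from the data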
Target sequence (P11712 whole entry, looked up): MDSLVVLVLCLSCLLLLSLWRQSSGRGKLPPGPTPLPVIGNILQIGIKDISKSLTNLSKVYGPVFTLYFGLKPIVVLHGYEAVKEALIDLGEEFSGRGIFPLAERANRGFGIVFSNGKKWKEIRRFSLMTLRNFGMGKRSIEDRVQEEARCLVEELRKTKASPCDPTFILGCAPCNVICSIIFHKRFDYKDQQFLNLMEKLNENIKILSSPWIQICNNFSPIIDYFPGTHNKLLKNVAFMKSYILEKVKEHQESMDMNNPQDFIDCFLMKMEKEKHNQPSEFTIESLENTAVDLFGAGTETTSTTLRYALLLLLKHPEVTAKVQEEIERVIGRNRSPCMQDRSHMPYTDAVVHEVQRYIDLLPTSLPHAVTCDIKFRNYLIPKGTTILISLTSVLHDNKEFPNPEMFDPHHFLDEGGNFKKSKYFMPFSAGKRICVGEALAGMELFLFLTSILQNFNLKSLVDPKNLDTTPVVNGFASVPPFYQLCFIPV
cytoskel mod = modifiers of F-actin cytoskeleton organization, primary screen, imaging, HUVEC, phalloidin staining, high-content imaging | inhibition, % at 2 µM | 91,000 tested, 0.18% active | HUVEC TNFa F-actin phalloidin imaging;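 active = inhibition above the batch mean plus 3 SD and confirmed as a hit by visual image inspection, cut at about 30% in these data, passing the limit was not always enough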
CYP2C9 act = human CYP2C9 activators, primary screen, biochemical, luminescence. 96,000 tested, 1.4% active. recombinant CYP2C9, luciferin-H conversion; hits give high values; factor 1 = untreated enzyme, 0 = blocked. activation factor at 5 µM;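 active = activation factor of 2 or more for CYP2C9 at a 5 µM dose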
CYP2C19 activ = human CYP2C19 activators, primary screen, biochemical, luminescence; activation factor at 5 µM; recombinant CYP2C19, luciferin-H EGE luminescence; hits give high values; 0 = fully inhibited enzyme, 1 = untreated enzyme; Cytochrome P450 2C19 (Homo sapiens), P33261; 96,000 tested, under 10 active;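 active = activation factor of at least 2 at 5 µM in the primary screen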
E-sel TNF inh = E-selectin induction blockers in HUVEC – imaging, immunofluorescence, high content, primary screen | HUVEC TNFa-induced E-selectin immunofluorescence | inhibition, % at 2 µM | 120,000 tested, 0.71% active | AID 1246, 2008;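 active = inhibition above the batch mean plus 3 SD, and confirmed as a hit on visual image review, cut at about 43% in these data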
CYP2C19 inhib = blockers of cytochrome P450 2C19 activity – biochemical, luminescence, ADME assay, primary screen | P33261 | inhibition, % at 5 µM | 96,000 tested, 21% active | AID 778, 2007 | CYP2C19 Supersomes, luciferin-H EGE luminescence, 30 min;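 active = CYP2C19 inhibition above a set limit at 5 µM in the primary screen, cut at about 50% in these data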
A number is an active result. Hits are enriched below; roughly 22% of the tested compounds scored in any of these assays.

How did CC1CCc2c(nc3ncnn3c2N2CCN(c3ccccc3)CC2)C1 (configuration not stated) do in these assays?
CYP2C9 inhib: 90; cytoskel mod: inactive; CYP2C9 act: inactive; CYP2C19 activ: inactive; E-sel TNF inh: inactive; CYP2C19 inhib: inactive

How did COc1ccc(S(=O)(=O)n2oc(=O)cc2-c2ccccc2)cc1OC do in these assays?
CYP2C9 inhib: inactive; cytoskel mod: inactive; CYP2C9 act: inactive; CYP2C19 activ: inactive; E-sel TNF inh: inactive; CYP2C19 inhib: 97

How did CC1CCc2sc(C(=O)OCC(=O)NCc3ccc(F)cc3)cc2C1 (configuration not stated) do in these assays?
E-sel TNF inh: inactive

How did O=C(CSc1nc2ccccc2o1)Nc1ccc(N2CCOCC2)c(Cl)c1 do in these assays?
CYP2C9 inhib: 89; cytoskel mod: inactive; CYP2C9 act: inactive; CYP2C19 activ: inactive; E-sel TNF inh: inactive; CYP2C19 inhib: 73

What do the screens show for `CSCCC(C(=O)N1C[C@]2(C)C[C@H]1CC(C)(C)C2)N1C(=O)c2ccccc2C1=O` (some centres not stated)?
CYP2C9 inhib: inactive; cytoskel mod: inactive; CYP2C9 act: inactive; CYP2C19 activ: inactive; E-sel TNF inh: inactive; CYP2C19 inhib: inactive

How did Fc1cccc(-n2ncc(-c3nnnn3-c3ccccc3)c2C(F)(F)F)c1 do in these assays?
cytoskel mod: inactive; E-sel TNF inh: inactive

What do the screens show for `Brc1c(CSc2nc3ccccc3o2)nc2ncccn12`?
CYP2C9 inhib: inactive; cytoskel mod: inactive; CYP2C9 act: inactive; CYP2C19 activ: inactive; CYP2C19 inhib: 64

Results for CN(C)c1nc(OCCOC(=O)Nc2ccc(Cl)cc2Cl)nc(N(C)C)n1 ?
CYP2C9 inhib: 53; CYP2C9 act: inactive; CYP2C19 activ: inactive; E-sel TNF inh: inactive; CYP2C19 inhib: 98

What do the screens show for `O=C(Nc1ccccc1-c1ccccc1)c1cccc([N+](=O)[O-])c1`?
CYP2C9 inhib: inactive; cytoskel mod: inactive; CYP2C9 act: inactive; CYP2C19 activ: inactive; E-sel TNF inh: inactive; CYP2C19 inhib: 91

Results for Cc1cc(N2CCOCC2)nc(SCc2ccc(Cl)cc2Cl)n1 ?
CYP2C9 inhib: 64; cytoskel mod: inactive; CYP2C9 act: inactive; CYP2C19 activ: inactive; E-sel TNF inh: inactive; CYP2C19 inhib: inactive

Results for O=C(/C=C/c1ccc(S(=O)(=O)N2CCOCC2)cc1)NC(=S)NCCCn1ccnc1 ?
E-sel TNF inh: inactive

Results for Cc1ccccc1NC(=O)CSc1nc(COc2ccccc2)nc2ccccc12 ?
CYP2C9 inhib: 95; cytoskel mod: inactive; CYP2C9 act: inactive; CYP2C19 activ: inactive; CYP2C19 inhib: 76

Results for CCCCNC(=O)OC1CCS(=O)(=O)C1 (configuration not stated) ?
CYP2C9 inhib: inactive; cytoskel mod: inactive; CYP2C9 act: inactive; CYP2C19 activ: inactive; E-sel TNF inh: inactive; CYP2C19 inhib: inactive

What do the screens show for `COc1ccccc1N1CCN(C(=O)C(Cc2ccccc2)NC(=O)C2CCCCC2)CC1` (configuration not stated)?
CYP2C9 inhib: 87; cytoskel mod: inactive; CYP2C9 act: inactive; CYP2C19 activ: inactive; E-sel TNF inh: inactive; CYP2C19 inhib: 99

Results for O=C(CNC(=O)C12CC3CC(CC(C3)C1)C2)N1CCN(S(=O)(=O)c2cccs2)CC1 ?
E-sel TNF inh: inactive

Results for CC(=O)c1cccc(NS(=O)(=O)c2ccc(N/C=C\C(=O)c3ccc(F)cc3)cc2)c1 ?
CYP2C9 inhib: inactive; cytoskel mod: inactive; CYP2C9 act: inactive; CYP2C19 activ: inactive; E-sel TNF inh: inactive; CYP2C19 inhib: inactive

How did COc1cc(OC)cc(C(=O)NCC(=O)OC2CCOC2=O)c1 (configuration not stated) do in these assays?
CYP2C9 inhib: inactive; cytoskel mod: inactive; CYP2C9 act: inactive; CYP2C19 activ: inactive; CYP2C19 inhib: inactive

What do the screens show for `CCOC(=O)N1CCN(C(=O)C2CCN(CC3CCCCC3)CC2)CC1`?
E-sel TNF inh: inactive

What do the screens show for `O=C1C(C=NCc2cccnc2)=C(O)c2ccccc21`?
CYP2C9 inhib: inactive; cytoskel mod: inactive; CYP2C9 act: inactive; CYP2C19 activ: inactive; CYP2C19 inhib: inactive

What do the screens show for `CCOc1ccc(C(=O)c2ccc(OCC)c(N)c2)cc1N`?
CYP2C9 inhib: inactive; cytoskel mod: inactive; CYP2C9 act: inactive; CYP2C19 activ: inactive; E-sel TNF inh: inactive; CYP2C19 inhib: 76

What do the screens show for `Cc1cc(C)nc(NS(=O)(=O)c2ccc(NC(=S)NC(=O)c3cccnc3)cc2)n1`?
E-sel TNF inh: inactive

How did COc1ncnc(OC)c1NC(=O)c1ccc(F)cc1 do in these assays?
CYP2C9 inhib: inactive; cytoskel mod: inactive; CYP2C9 act: inactive; CYP2C19 activ: inactive; E-sel TNF inh: inactive; CYP2C19 inhib: inactive

What do the screens show for `CCNC(=S)NNC(=O)c1cc(-c2cccnc2)nc2ccccc12`?
E-sel TNF inh: inactive

How did O=S(=O)(c1ccccc1)N1C2CCC1CC(O)(c1cccnc1)C2 (configuration not stated) do in these assays?
CYP2C9 inhib: inactive; cytoskel mod: inactive; CYP2C9 act: inactive; CYP2C19 activ: inactive; E-sel TNF inh: inactive; CYP2C19 inhib: inactive

How did C=CCn1c(SCC(=O)NCCCC)nc2scc(-c3ccco3)c2c1=O do in these assays?
cytoskel mod: inactive; E-sel TNF inh: inactive

How did Cc1ccc(Oc2cc(C)nc(-c3ccccc3O)n2)cc1 do in these assays?
CYP2C9 inhib: 79; cytoskel mod: inactive; CYP2C9 act: inactive; CYP2C19 activ: inactive; CYP2C19 inhib: 76

What do the screens show for `C/C(=N/NC(=O)C1CC1(c1ccccc1)c1ccccc1)c1cccs1` (configuration not stated)?
E-sel TNF inh: inactive

How did CC(=O)c1ccc(N2CCN(C(=O)C3CCCN(S(=O)(=O)c4cnc[nH]4)C3)CC2)cc1 (configuration not stated) do in these assays?
CYP2C9 inhib: inactive; cytoskel mod: inactive; CYP2C9 act: inactive; CYP2C19 activ: inactive; E-sel TNF inh: inactive; CYP2C19 inhib: inactive

Results for Cc1c(C=NCCOCc2ccccc2)cnn1C ?
CYP2C9 inhib: inactive; cytoskel mod: inactive; CYP2C9 act: inactive; CYP2C19 activ: inactive; CYP2C19 inhib: inactive

What do the screens show for `CCCCNC(=O)C1=C(N)C(C(=O)Nc2ccc(C)c(S(=O)(=O)N3CCCCC3)c2)SC1=Nc1ccc(C)cc1C` (configuration not stated)?
CYP2C9 inhib: 79; cytoskel mod: inactive; CYP2C9 act: inactive; CYP2C19 activ: inactive; E-sel TNF inh: inactive; CYP2C19 inhib: inactive

Results for N=C1C(c2nc3ccccc3c(=O)[nH]2)=C(O)CN1CCc1ccccc1 ?
CYP2C9 inhib: 60.4; CYP2C9 act: inactive; CYP2C19 activ: inactive; CYP2C19 inhib: 63.4
